PubChem BioAssay AID1159580 (chemical genetic matrix, 2015)
Where “and” joins values, the source holds several entries; their conditions need not be identical. Equal entries are not always repeated. Out of some 5,500 compounds screened, about 2,000 (36%) were called active. Roughly 18% stayed inconclusive and do not appear here. Rule as the data show it: active = normalized growth mostly below about 0.91 (no sharp cut-off); inconclusive = no clear call, values can overlap the other calls; inactive = mostly above about 0.92. Some of the results follow.

Assay: chemical genetic growth profiling, strain panel (AID 1159580);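 also: tested at 20 µM; growth read once vehicle control cultures reached saturation at 30 °C; 1 = growth at the plate median or of vehicle wells; lower values mean less growth of the strain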
Details: S. cerevisiae deletion strains, growth OD

Measured: normalized growth

O=C1NC(O)=NC1(c1ccccc1)c1ccccc1
inactive: locus YAL013W, strain DEP1, active compounds read low 1.01 and 0.988 | locus YAL021C, strain ccr4, active compounds read low 1.01 | locus YAL026C, strain drs2, active compounds read low 1.01 | locus YAL030W, strain snc1, active compounds read low 1.02 | locus YAL040C, strain CLN3, active compounds read low 0.959 | locus YBL061C, strain skt5, active compounds read low 1.01 | locus YBR009C, strain hhf1, active compounds read low 1 | locus YBR021W, strain FUR4, active compounds read low 0.995 | locus YBR023C, strain chs3, active compounds read low 1.03 | locus YBR171W, strain sec66, active compounds read low 1.02 | locus YBR229C, strain ROT2, active compounds read low 1 | locus YBR231C, strain swc5, active compounds read low 1.02 | locus YBR279W, strain paf1, active compounds read low 1.01 | locus YCL011C, strain gbp2, active compounds read low 1.02 | locus YCL016C, strain dcc1, active compounds read low 1.02 | locus YCL029C, strain bik1, active compounds read low 1.03 | locus YCL061C, strain MRC1 (second series), active compounds read low 0.986 | locus YCL061C, strain MRC1, active compounds read low 1.01 | locus YCL069W, strain vba3, active compounds read low 1.02 | locus YCR088W, strain abp1, active compounds read low 1.01 | locus YDL005C, strain med2, active compounds read low 1.03 | locus YDL035C, strain GPR1, active compounds read low 1.01 | locus YDL040C, strain nat1, active compounds read low 1.02 | locus YDL074C, strain BRE1, active compounds read low 1.02 | locus YDL101C, strain DUN1, active compounds read low 1.01 | locus YDL134C, strain PPH21, active compounds read low 1.01 | locus YDL185W, strain tfp1, active compounds read low 1.01 | locus YDL192W, strain arf1, active compounds read low 1.01 | locus YDR001C, strain nth1, active compounds read low 1.02 | locus YDR069C, strain doa4, active compounds read low 0.999 | locus YDR101C, strain arx1, active compounds read low 1.01 | locus YDR137W, strain rgp1, active compounds read low 1.04 | locus YDR150W, strain NUM1, active compounds read low 1.01 | locus YDR159W, strain sac3, active compounds read low 0.98 | locus YDR162C, strain NBP2, active compounds read low 1.01 | locus YDR195W, strain ref2 0.987 | locus YDR297W, strain sur2, active compounds read low 1.02 | locus YDR318W, strain mcm21, active compounds read low 1.02 | locus YDR334W, strain swr1, active compounds read low 1.01 | locus YDR335W, strain msn5, active compounds read low 1.02 | locus YDR363W, strain ESC2, active compounds read low 0.954 | locus YDR388W, active compounds read low 1.02 | locus YDR392W, strain spt3, active compounds read low 0.932 | locus YDR502C, strain sam2, active compounds read low 1 | locus YEL003W, strain gim4, active compounds read low 1 | locus YEL037C, strain rad23, active compounds read low 1.01 | locus YEL061C, strain CIN8 (second series), active compounds read low 1.02 | locus YEL061C, strain CIN8, active compounds read low 1.01 | locus YER002W, strain NOP16, active compounds read low 0.972 | locus YER015W, strain faa2, active compounds read low 1 | locus YER016W, strain bim1, active compounds read low 1.02 | locus YER110C, active compounds read low 1.01 | locus YER111C, strain swi4, active compounds read low 1.02 | locus YER155C, strain BEM2 (second series), active compounds read low 0.994 | locus YER155C, strain BEM2, active compounds read low 1.02 | locus YER167W, strain BCK2, active compounds read low 1.01 | locus YFR010W, strain ubp6, active compounds read low 1.01 | locus YGL078C, strain dbp3, active compounds read low 1.01 | locus YGL086W, strain mad1, active compounds read low 0.997 | locus YGL167C, strain pmr1, active compounds read low 1.03 | locus YGL173C, strain kem1, active compounds read low 1.01 | locus YGL227W, strain vid30, active compounds read low 1.02 | locus YGL240W, strain doc1, active compounds read low 1.01 | locus YGL248W, strain PDE1, active compounds read low 1.01 | locus YGL253W, strain hxk2, active compounds read low 1.01 | locus YGR078C, strain PAC10, active compounds read low 1.01 | locus YGR135W, strain pre9, active compounds read low 1.01 | locus YGR229C, strain SMI1, active compounds read low 0.998 | locus YGR252W, strain gcn5, active compounds read low 0.923 | locus YHR013C, strain ard1, active compounds read low 1.02 | locus YHR027C, strain rpn1, active compounds read low 1.01 | locus YHR030C, strain SLT2, active compounds read low 1.01 and 0.991 | locus YHR079C, strain IRE1 (second series), active compounds read low 1.03 | locus YHR079C, strain IRE1, active compounds read low 0.991 | locus YHR094C, strain hxt1, active compounds read low 1.01 | locus YHR129C, strain ARP1, active compounds read low 1.01 | locus YHR142W, strain chs7, active compounds read low 1.03 | locus YHR200W, strain rpn10, active compounds read low 1.01 | locus YIL066C, strain RNR3, active compounds read low 1.02 | locus YIL073C, strain SPO22, active compounds read low 1.03 | locus YIL125W, strain kgd1, active compounds read low 1.01 | locus YIR030C, strain dcg1, active compounds read low 1.01 | locus YJL092W, strain hpr5, active compounds read low 1.01 | locus YJL095W, strain BCK1 (second series), active compounds read low 1.02 | locus YJL095W, strain BCK1, active compounds read low 1.01 | locus YJL115W, strain asf1, active compounds read low 1.01 | locus YJL129C, strain trk1, active compounds read low 1.02 | locus YJL134W, strain LCB3, active compounds read low 1 | locus YJL154C, strain vps35, active compounds read low 1.02 | locus YJL164C, strain tpk1, active compounds read low 1.01 | locus YJL166W, strain qcr8, active compounds read low 1.02 | locus YJL168C, strain set2, active compounds read low 1.01 | locus YJL187C, strain SWE1 (second series), active compounds read low 1.02 | locus YJL187C, strain SWE1, active compounds read low 1.02 | locus YJR043C, strain POL32, active compounds read low 1.01 | locus YJR066W, strain TOR1, active compounds read low 0.96
